Structures are written as SMILES. The campaign covered roughly 1,400 compounds. About 30 (2%) were called active. Roughly 15% stayed inconclusive and do not appear here. The sample as a whole holds a higher share of actives than the screen did. Values without a mark were called inactive. Calls come from the whole dose curve; as a rule, active = well fitted inhibition curve with a large enough effect; inconclusive = small, poorly fitted or top-dose-only effect; inactive = flat fitted curve, though single readings scatter.
% is set by controls: 0 for no effect and ±100 for the full control effect; potency is the fitted concentration of half-maximal effect.

The nature of this assay: Firefly Luciferase Counterscreen for Inhibitors of ATXN expression. The note with it: luminescence; series mostly up to 57.5 µM; activity change, negative = inhibition: at the top concentration. An excerpt: University of Utah School of Medicine, Salt Lake City, Utah
Spinocerebellar ataxia type 2 (SCA2) is a multisystem neurodegenerative disease caused by a dominantly acting mutation leading to expansion of a polyQ domain in the ataxin-2 protein (ATXN2). SCA2 patients develop progressive ataxia and later lose function in other neuronal systems. Prominent parkinsonian signs develop in some patients. Like many neurodegenerative disorders, no symptomatic or disease-modifying treatments are known.
The primary objective of the proposed research is to identify compounds inhibiting ATXN2 expression and to test them for efficacy in SCA2 mouse models. We have developed a cell-based assay paired with an in vivo mouse model using identical luciferase expression constructs. This approach takes advantage of an ATXN2-luciferase transgene, with the luciferase gene flanked by the upstream and downstream portions of the ATXN2 gene. Here we describe a 5-7 dose quantitative high thoroughput screen (qHTS) for compounds lowering ATXN2 expression. We screened the NIH Molecular Libraries Small Molecule Repository (MLSMR) and NCGC's mechanistically annotated (MIPE) and drug repurposing (NPC) collections of compounds for lowering expression of an ATXN2-luciferase reporter in HEK-293 cells. The assay is a multiplexed cell viability assay to ensure target reduction in the absence of cytotoxicity. Secondary qHTS assays included a CMV-luciferase reporter expressed in HEK-293 cells as well as a biochemical assay using recombinant luciferase to detect inhibitors of the reporter enzyme. Compounds that inhibit ATXN2 expression but is not cytotoxic were selected for confirmatory and secondary screens.
PROTOCOL TABLE (as described by Inglese J, Shamu CE and Guy RK. 2007)
SEQUENCE No. (e.g., 1, 2, 3, etc.); […] (e.g., Cells, Incubation, Reagent, etc.); VALUE; DESCRIPTION.
2; Compounds; 23 nL; Kalypsis pintool (Wako USA) equipped with a 1536-well pin head.
3; Enzyme; 1 uL; recombinant firefly luciferase (prepared in 50 mM Tris HCl pH7.5, 10 mM MgCl2, 0.05% BSA, 0.01% Tween20) at final concentration of 10 nM. Wells containing buffer only were used as control (set as 100% inhibition when normalizing data).
4; Incubation; 10 min; room temperature.
5; Detection; Luminescence; Viewlux plate reader (PerkinElmer).
NOTES (numbers refer to Sequence numbers above)
1. Luciferase substrate is added to 1536 well, Greiner white assay plate. Evaporation was prevented by covering assay plates with metal lids containing holes to allow gas diffusion.
2. Compounds were added in a dose response manner with the final concentrations of 57, 11.4, 2.28, 0.46, 0.091, 0.018, 0.0037 uM. Vehicle-only plates, with DMSO being pin-transferred to columns 5-48, were inserted uniformly at the beginning and the end of each library to monitor and record any shifts in assay performance.
3. Recombinant firefly luciferase (10 nM final concentration) is added to the assay plate.
5. End-point luminescence is then measured on the Viewlux (PerkinElmer) imager equipped with a clear emission filter using a 2 sec exposure.
Inglese J, Shamu CE and Guy RK, Reporting data from high throughput screening of small molecule libraries, Nature Chemical Biology, 2007, 3(8): 438-441. doi.org/10.1038/nchembio0807-438.
Regarding `CCC(c1nnnn1C1CCCC1)N(Cc1cccs1)Cc1cc2cc(C)ccc2[nH]c1=O` (stereo not given), the “activity change, negative = inhibition” value is 2.95%.

For the compound `NS(=O)(=O)c1ccc(CCNc2ncnc3c2c(-c2ccccc2)cn3-c2ccc(F)cc2)cc1`, the “activity change, negative = inhibition” value is -1.88%.

With `CCc1nn2cc(C(=O)c3cc(Cl)ccc3O)cnc2c1-c1ccc(F)cc1`, the “activity change, negative = inhibition” value is -7.19%.

On to `COc1ccccc1Cc1c(-c2ccco2)nc2c(C)cc(Br)cn12`, for which the Potency was 15.8 µM (active).

On to `O=S(=O)(c1ccc(F)cc1)c1snnc1-c1ccccc1`, for which the “activity change, negative = inhibition” value is 1.44%.

For the compound `COc1ccc(NC(=O)c2cc(-c3cc(Cl)ccc3OC)n[nH]2)cc1OC`, the “activity change, negative = inhibition” value is -15.7%.

In the case of `CN(C)CCNc1ccc(CO)c2sc3ccc(O)cc3c(=O)c12`, the “activity change, negative = inhibition” value was -5.83%.

For `O=C(CSc1n[nH]c(-c2ccccn2)n1)Nc1ccc(F)cc1`, the “activity change, negative = inhibition” value was -11.7%.

Consider `Oc1ccccc1C(Nc1nccs1)c1ccc2cccnc2c1O` (stereo not given), for which the “activity change, negative = inhibition” value was -4.63%.

In the case of `CC(=O)Oc1ccc(C23c4ccccc4C2(OC(C)=O)c2cc(OC(C)=O)ccc23)cc1` (stereo not given), the “activity change, negative = inhibition” value is -2.35%.

On to `Cc1sc(NC(=O)c2cc(-c3ccc(Cl)cc3)nc3ccccc23)c(C(N)=O)c1C`, for which the Potency was 25.1 µM (active).

In the case of `Cc1ccc(C2CC(=O)Nc3c2ccc2ccccc32)cc1[N+](=O)[O-]` (stereo not given), the “activity change, negative = inhibition” value was -4.69%.

As to `CCCC(NCC(O)COc1ccc(-c2ccccc2)cc1)c1ccccc1` (stereo not given), the “activity change, negative = inhibition” value was -3.86%.

Take `CN1CCN(c2ccc(-c3cc(NC=O)c4ncc(-c5ccc(F)c(Cl)c5)n4c3)cc2)CC1`: the Potency was 15.8 µM (active).

Consider `O=C(CCCOc1ccc(Cl)cc1Cl)N/N=C/c1ccccc1O`, for which the “activity change, negative = inhibition” value is -14.6%.

Take `S=C(NCc1cccnc1)Nc1ccc(Oc2ccc(Cl)cc2)cc1`: the “activity change, negative = inhibition” value is -0.796%.

As to `O=[N+]([O-])c1c(Nc2ccccn2)cc(Cl)c2nonc12`, the “activity change, negative = inhibition” value was -10.4%.

Take `NC(Cc1ccc(C(F)(F)F)cc1)c1csc(Nc2ccc(C(=O)c3ccccc3)cc2)n1` (stereo not given): the “activity change, negative = inhibition” value was 0.547%.

Turning to `CN1CCCC1CCOC(C)(c1ccccc1)c1ccc(Cl)cc1` (stereo not given), the “activity change, negative = inhibition” value was 4.05%.

On to `O=C(NNCc1ccccc1)c1ccccc1`, for which the Potency is 10 µM (active).

Turning to `O=C(NC(Nc1ncc(S(=O)(=O)c2ccc([N+](=O)[O-])cc2)s1)(C(F)(F)F)C(F)(F)F)c1ccc(Cl)cc1`, the “activity change, negative = inhibition” value is -10.1%.

Regarding `CC1CCCN(c2ncnc3c2cnn3-c2ccc(Cl)cc2)C1` (stereo not given), the Potency is 0.0891 µM (active).

For `CC(C)c1ccc(S(=O)(=O)c2cc3cc(Br)ccc3oc2=O)cc1`, the “activity change, negative = inhibition” value was 2.64%.

Consider `COc1ccccc1-c1cc2nc(-c3ccccc3)cc(N3CCN(C(=O)c4ccco4)CC3)n2n1`, for which the “activity change, negative = inhibition” value was -6.68%.

As for `CN(C)CCCN(C(=O)c1ccc(S(=O)(=O)N(C)Cc2ccccc2)cc1)c1nc2cc3c(cc2s1)OCO3`, the “activity change, negative = inhibition” value was 0.991%.

For `C/C(=C\C(=O)c1ccc(Br)cc1)NNC(=O)c1ccc(O)cc1`, the “activity change, negative = inhibition” value is 2.14%.

As for `COc1ccc2sc(-c3ccc(SC)cc3)c(-c3ccc(O)cc3)c2c1`, the “activity change, negative = inhibition” value was 2.23%.

Turning to `COc1ccccc1-c1cc(NC=O)c2ncc(-c3ccc(F)cc3)n2c1`, the “activity change, negative = inhibition” value is -1.97%.

As to `CC(=O)Nc1cccc(-c2ccnc3c2CC(C)(C(=O)Nc2ccc(Cl)cc2)O3)c1` (stereo not given), the “activity change, negative = inhibition” value is -2.94%.

With `Cc1cc(N/N=C/c2ccccc2[N+](=O)[O-])nc(-n2nc(C)cc2C)n1`, the “activity change, negative = inhibition” value was -3.89%.

For `COc1cccc(NC(=S)/C(=C(\[O-])c2cc(C)n(-c3ccccc3F)c2C)[n+]2ccc(N(C)C)cc2)c1`, the Potency is 15.8 µM (active).

As for `CCc1nc2ccc(C(=O)Nc3cccc(NS(C)(=O)=O)c3)cn2c1N(C)CCCc1ccccc1`, the “activity change, negative = inhibition” value was -2.96%.

With `COc1cccc(S(=O)(=O)NCc2ccc(C(=O)Nc3cccc(Cl)c3)cc2)c1`, the “activity change, negative = inhibition” value is -2.18%.

Regarding `CC(=O)Nc1ccc(CNc2nc(NC(C)C)nc3cc(-c4ccccc4)sc23)cc1`, the Potency is 14.1 µM (active).

As for `CC(=O)Nc1cccc(-c2ccnc3c2CC(C)(C(=O)Nc2cccc(Oc4ccccc4)c2)O3)c1` (stereo not given), the “activity change, negative = inhibition” value is -1.45%.

With `COC(=O)Cc1ccc(NC(=S)N2CCN(c3cc(Cl)ccc3C)CC2)cc1`, the “activity change, negative = inhibition” value was -10.2%.

`C(=NN1CCCCCC1)c1ccc2ccccc2n1`: the Potency is 0.1 µM (active).

`COc1ccc(-c2csc(NC(=O)C3CCN(c4ncnc5sc(C)c(C)c45)CC3)n2)cc1OC`: the “activity change, negative = inhibition” value is -2.92%.

In the case of `C=CCc1cccc(/C=N/NC(=O)C[n+]2ccccc2)c1O`, the “activity change, negative = inhibition” value is 49.8%.

For `COc1cc(OC)cc(-c2cc3nc(C)c(CCC(=O)O)c(C)n3n2)c1`, the Potency is 12.6 µM (active).

For the compound `Cc1cc(O)c(C)c(O)c1/C=N/NC(=O)c1cccnc1`, the “activity change, negative = inhibition” value is -2.83%.

Consider `Cc1ccc(/C=C2/CNC/C(=C/c3ccc(C)cc3)C2=O)cc1`, for which the “activity change, negative = inhibition” value is -13%.

With `CN(C(=O)c1cnc(N2CCN(c3ncccn3)CC2)c2ccccc12)c1ccc(Cl)cc1`, the “activity change, negative = inhibition” value was 2.16%.

On to `CC(NC1=CC(=O)c2cccnc2C1=O)C(O)c1ccccc1` (stereo not given), for which the “activity change, negative = inhibition” value was -12.2%.

With `CCOC(=O)CSc1cccc2cccnc12`, the “activity change, negative = inhibition” value is -10.6%.

Turning to `Cc1cc(C(=O)N/N=C/c2ccc([N+](=O)[O-])s2)n[nH]1`, the “activity change, negative = inhibition” value is -6.06%.

For the compound `COC(=O)c1c(NC(=O)c2ccc([N+](=O)[O-])o2)sc2c1CCN(C(C)C)C2`, the “activity change, negative = inhibition” value is 0.611%.

In the case of `CCn1cc(Cl)c(C(=O)N2N=C(c3ccc4ccccc4c3)CC2c2ccccc2O)n1` (stereo not given), the “activity change, negative = inhibition” value was -3.47%.

As for `COc1cc(/C=C(/C#N)C(=O)NCCc2c[nH]c3ccccc23)ccc1OCc1ccccc1F`, the “activity change, negative = inhibition” value is 1.42%.

With `COc1ccc(Cc2[nH]n3c(=O)cc(C(C)C)nc3c2-c2ccccc2)cc1`, the “activity change, negative = inhibition” value was -12.5%.

These data come from PubChem BioAssay AID1745846 (National Center for Advancing Translational Sciences (NCATS), 2022).
